According to PubChem BioAssay AID624058 (Broad Institute, 2012):
Records with an inconclusive call do not appear. Active and inactive are the calls of the source. How the calls were made is not given here.

assay: P. aeruginosa growth delay with metal chelator, dose response, OD600, EDDHA, ATCC 15692, cherry-pick, set 2 (AID 624058); details: P. aeruginosa ATCC 15692 with EDDHA, OD600, 24-30 h; series mostly up to 50 µM

outcome, inactive:
CCOC(=O)/C=C(\C)Sc1cc(=O)oc2ccccc12, Cc1ccc(S(=O)c2ccc(C)cc2)cc1, CCOC(=O)c1ccc(-c2ccc(CO)o2)cc1, N#C/C(=C/c1ccco1)c1nc2ccccc2s1, N#Cc1cc(-c2ccccc2)cnc1Cl, O=C1C2C(C(=O)N1Cc1ccco1)C1C=CC2C12CC2 (centres undefined), COc1ccccc1C(C#N)c1cccc(Cl)n1 (centres undefined), O=CN(c1ccccc1)c1ccc2ccccc2c1, Cn1cccc1C(C#N)c1cccc(F)c1C#N (centres undefined), CCCNS(=O)(=O)c1ccc(OC)c(Cl)c1Cl, O=[N+]([O-])c1ccc(N2CCCC2)nc1, CCOC(=O)N1CCN(c2ccc(Cl)cc2)CC1, O=[N+]([O-])c1ccc(N2CCCCC2)nc1, CCOc1ccc(-n2cccc2C=O)cc1
